This note sets out measurements from PMC10726135, “HNF4α isoforms regulate the circadian balance between carbohydrate and lipid metabolism in the liver”.

Over roughly 18,000 sequences, “log2 normalized intensity” has its median near 0.36; the highest 2% begin near 7.3. The list comes from a sample in which the highest values are over-represented; it also holds similar and randomly drawn sequences.

This assay deals with T1, HNF4alpha8 (COS-7 nuclear extract) (Homo sapiens, UniProt P41235-5 1-452).
T1 sequence: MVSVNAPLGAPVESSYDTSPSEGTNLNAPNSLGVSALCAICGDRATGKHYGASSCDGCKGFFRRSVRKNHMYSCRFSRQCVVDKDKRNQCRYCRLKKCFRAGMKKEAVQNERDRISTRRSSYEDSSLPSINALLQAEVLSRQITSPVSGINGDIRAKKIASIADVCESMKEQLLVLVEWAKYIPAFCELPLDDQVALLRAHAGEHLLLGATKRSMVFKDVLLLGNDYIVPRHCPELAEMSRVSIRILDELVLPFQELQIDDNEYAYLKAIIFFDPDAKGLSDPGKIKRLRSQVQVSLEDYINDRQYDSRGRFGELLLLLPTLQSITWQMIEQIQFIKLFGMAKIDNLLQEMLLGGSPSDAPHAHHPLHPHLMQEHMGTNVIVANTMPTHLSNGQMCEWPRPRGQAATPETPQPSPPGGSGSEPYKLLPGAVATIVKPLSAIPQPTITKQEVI
Nature of the assay: protein-binding microarray; COS-7 nuclear extract on double-stranded Agilent 4x180k PBM; binding buffer, salt, pH and temperature not given in the material; high values mean tight binding. The following applies: chain copies: 2; label: 3' end of strand 1 on the slide; dsDNA, one strand shown. The method in brief:
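Binding signal was defined as the normalized, background-corrected gProcessedSignal reported by Agilent software. It came from nuclear extracts of COS-7 cells transiently transfected with a human HNF4α isoform expression vector, applied to a custom Agilent SurePrint G3 4x180k array. That array held ~44,000 test sequences in quadruplicate as double-stranded ~60-nt oligonucleotides, and bound HNF4α was imaged at 2-µm resolution on an Agilent G2565CA scanner.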
Consider “TGGACCATTGCTGACCTTGCCTCTGTGCTCGCCTAGGGAGATTAGAGTATCGGTCGA”, for which the binding signal came out at 1.8 log2 normalized intensity.

In the case of “TCAGAGGAATGTCTGACCAACCTGTCCAAAGCCTAGGGAGATTAGAGTATCGGTCGA”, the binding signal was found to be -0.555 log2 normalized intensity. As for “AGGGAATTTCTAGGTTTGATCTTTGCCCTAGCCTAGGGAGATTAGAGTATCGGTCGA”, the binding signal came to 7.66 log2 normalized intensity.

“CTCTCCAAGCCAGAAAGATGTTTGCCCCAAGCCTAGGGAGATTAGAGTATCGGTCGA”: the binding signal was found to be 2.94 log2 normalized intensity. The value for “CTCCCAAATCTTCTTTAAGCTATGTGGTGGGCCTAGGGAGATTAGAGTATCGGTCGA” was 0.933 log2 normalized intensity. To “CGGTCAGCTGCTTGACTTAGTACATGGCCTGCCTAGGGAGATTAGAGTATCGGTCGA” belongs 0.903 log2 normalized intensity; to “ATGGCCAGCCTTTGGACTTTGAACTGCAACGCCTAGGGAGATTAGAGTATCGGTCGA”, 10.1 log2 normalized intensity; to “CTTTAGGACTTTGAACCTTGGGTCTGTAATGCCTAGGGAGATTAGAGTATCGGTCGA”, 6.82 log2 normalized intensity. Regarding “ATCAGAGCAAAGTTCAATTTCCAACAAATGGCCTAGGGAGATTAGAGTATCGGTCGA”, the binding signal was 3.74 log2 normalized intensity. To “CTCCTGACCTTTGGACTTGATAGAGTTTAAGCCTAGGGAGATTAGAGTATCGGTCGA” belongs 8.25 log2 normalized intensity.

Regarding “TTGACCTTTGGCCAAGGGCAGTGTTTGCCCGCCTAGGGAGATTAGAGTATCGGTCGA”, the binding signal amounted to 6.36 log2 normalized intensity. “TACATTGAACTTTGAACACCTCTTCTTTCTGCCTAGGGAGATTAGAGTATCGGTCGA”: the binding signal worked out at 5.51 log2 normalized intensity.

Take “AAGATCATTCCAGGAATGTTCAAGAAGTTCGCCTAGGGAGATTAGAGTATCGGTCGA”: the binding signal amounted to 0.0918 log2 normalized intensity. The value for “CCTAAGCCTTATTATCTGCTTTTATGACCTGCCTAGGGAGATTAGAGTATCGGTCGA” was 3.51 log2 normalized intensity; that for “TTGTCCTTAGACAGTAACCCTTGAGCTCTGGCCTAGGGAGATTAGAGTATCGGTCGA” was 3.73 log2 normalized intensity; that for “ATTCTTTGCCATGACCTTTGAAGCCCAGAAGCCTAGGGAGATTAGAGTATCGGTCGA” was 5.57 log2 normalized intensity. With “ATAGCTGCCTGTGTGTTCTGCTATTCATTAGCCTAGGGAGATTAGAGTATCGGTCGA”, the binding signal was 0.562 log2 normalized intensity.

For the sequence “CCAGGCTGATTTAGCTATTTGACCTTCGGCGCCTAGGGAGATTAGAGTATCGGTCGA”, the binding signal was 5.84 log2 normalized intensity. To “TTTGAACACCTCTTCTTTCTTCTCTGGTACGCCTAGGGAGATTAGAGTATCGGTCGA” belongs 1.8 log2 normalized intensity; to “GGTGGGCTGCTCCCAGTGCCCTTTGAACTCGCCTAGGGAGATTAGAGTATCGGTCGA”, 8.91 log2 normalized intensity; to “CTCCCCTCCTCCAGATGGGCTCATGTAACAGCCTAGGGAGATTAGAGTATCGGTCGA”, 2.65 log2 normalized intensity. The value for “AATGCGCAGAATTTCTTTTAATGTGTGCTTGCCTAGGGAGATTAGAGTATCGGTCGA” was 0.136 log2 normalized intensity; that for “TCTTATTGCCTCATGTTTGCAGAATGGCTGGCCTAGGGAGATTAGAGTATCGGTCGA” was 0.617 log2 normalized intensity; that for “GAACAGGTCAAAGGTCAGTTTCTTTAAGACGCCTAGGGAGATTAGAGTATCGGTCGA” was 7.63 log2 normalized intensity. To “CACAGACCTGCCTCTCTCTCATGTCTGTACGCCTAGGGAGATTAGAGTATCGGTCGA” belongs 0.832 log2 normalized intensity. For “TATTAGGCAAAAGAGATAGCGAGAAGGCAGGCCTAGGGAGATTAGAGTATCGGTCGA”, the binding signal is -0.999 log2 normalized intensity. The value for “ACTTCTGAGTTTTATCAGCTTCCCTGAGATGCCTAGGGAGATTAGAGTATCGGTCGA” was -0.495 log2 normalized intensity; that for “TGCATGGATTTCTCAGTTGAGGAATGGGTAGCCTAGGGAGATTAGAGTATCGGTCGA” was 0.827 log2 normalized intensity; that for “AGGCCGGTTGGCCAGGTTCCTCCACCGTCAGCCTAGGGAGATTAGAGTATCGGTCGA” was -0.785 log2 normalized intensity. As for “CTTTATACCTGTACGTTACTCTGTACCTCGGCCTAGGGAGATTAGAGTATCGGTCGA”, the binding signal was determined as 1.8 log2 normalized intensity. To “TTCTTCCTGTTTGACCTTCGAACCCTTGCCGCCTAGGGAGATTAGAGTATCGGTCGA” belongs 9.64 log2 normalized intensity. The value for “TACTGAAAATGACCTTTGTTCCCTGCACTTGCCTAGGGAGATTAGAGTATCGGTCGA” was 7.89 log2 normalized intensity. To “TTTTCCACCCTCCCCTCCCCCTCCTCCCCTGCCTAGGGAGATTAGAGTATCGGTCGA” belongs 7.22 log2 normalized intensity.

On to “CTTTCTATCAGCTCTCCGTGGACTTTGCCCGCCTAGGGAGATTAGAGTATCGGTCGA”, for which the binding signal is 9.95 log2 normalized intensity. The value for “GACACTTCCAGCCAAACCAGGTCATGCATTGCCTAGGGAGATTAGAGTATCGGTCGA” was 0.387 log2 normalized intensity; that for “TAGCCTTATCTCAGATGAGACTTTGGACTTGCCTAGGGAGATTAGAGTATCGGTCGA” was 8.64 log2 normalized intensity. The value for “TTTATAATCCTAGCTTGGTTTTTCTGGGACGCCTAGGGAGATTAGAGTATCGGTCGA” was 0.942 log2 normalized intensity; that for “TCTTCCTTTCTATCAGCTCTCCGTGGACTTGCCTAGGGAGATTAGAGTATCGGTCGA” was 3.52 log2 normalized intensity; that for “GTCCCTGGCCCCGGGGCGGGGGCGGGCTGGGCCTAGGGAGATTAGAGTATCGGTCGA” was -0.21 log2 normalized intensity. The value for “CCGCCCACCCTTTTTTTTCTTTCTTTTCCCGCCTAGGGAGATTAGAGTATCGGTCGA” was 1.46 log2 normalized intensity.

With “AATATCTCAGCACATGGCAGTGTACACTAGGCCTAGGGAGATTAGAGTATCGGTCGA”, the binding signal was 0.805 log2 normalized intensity. The value for “GTGGTCCTAAAATTGACCTTTGATCACTCAGCCTAGGGAGATTAGAGTATCGGTCGA” was 10.2 log2 normalized intensity. To “GAGCAAAGGGCATGGAGGATTTAGATAACAGCCTAGGGAGATTAGAGTATCGGTCGA” belongs 0.728 log2 normalized intensity; to “ATCTAGGTGAGGGATGAGGACTTTGATCAGGCCTAGGGAGATTAGAGTATCGGTCGA”, 6.79 log2 normalized intensity. To “GGATTTTTTCTTGGACTTTGGTCATCCTTTGCCTAGGGAGATTAGAGTATCGGTCGA” belongs 7.39 log2 normalized intensity; to “GACGGGAGGAAAACTGGGCAAAGGTCAGGAGCCTAGGGAGATTAGAGTATCGGTCGA”, 5.58 log2 normalized intensity; to “TAGGAGACTGTCTTAGGAAAGAACAGGTCAGCCTAGGGAGATTAGAGTATCGGTCGA”, 0.841 log2 normalized intensity. In the case of “ATTGTGAAACGTTTGAATTCTTGCCTATCCGCCTAGGGAGATTAGAGTATCGGTCGA”, the binding signal was -0.841 log2 normalized intensity.

“TCAGACAAGTTGCAGGGATGGACTTTAATCGCCTAGGGAGATTAGAGTATCGGTCGA”: the binding signal turned out to be 7.17 log2 normalized intensity. The value for “TATGAGAGAGAGAGAGAGGTGGGCAAAGGTGCCTAGGGAGATTAGAGTATCGGTCGA” was 1.33 log2 normalized intensity; that for “CATTCACATGACCTTTGTCCGTTCCTGCCTGCCTAGGGAGATTAGAGTATCGGTCGA” was 6.63 log2 normalized intensity; that for “AATTCTCATGGAGGACTTTGGCCTTTTGTGGCCTAGGGAGATTAGAGTATCGGTCGA” was 6.71 log2 normalized intensity. The value for “GGGAAGCAGTGAGGGTGGGTTCAAAGGTCAGCCTAGGGAGATTAGAGTATCGGTCGA” was 8.86 log2 normalized intensity; that for “CTGACATTCTCCACTTGGTGACTGTCATTTGCCTAGGGAGATTAGAGTATCGGTCGA” was 0.274 log2 normalized intensity.
